Only some compounds are listed: those with a hit (about 3.5% of all), similar ones and a draw of the others.
TEAD-YAP block – TEAD-YAP interaction inhibition, primary screen, TEAD-YAP interaction inhibitor project, luminescence, HEK-TIYL cells; hit rate 1.4% among 640,000; TEAD-Gal4/YAP UAS-luciferase luminescence; inhibition, % at 9.12 µM; in the data active = inhibition above about 32%
GPR151 ag – activators of human GPR151, primary screen, cell-based, PathHunter beta-arrestin, luminescence | PathHunter beta-arrestin GPR151 cells | AID 1508602, 2020 | G-protein coupled receptor 151 (Homo sapiens), Q8TDV0 | activation, % at 11.2 µM | hit rate 1% among 650,000; in the data active = activation above about 4.9%
MITF primary – MITF inhibitors, primary screen, biochemical, AlphaScreen, human | inhibition, % at 2.6 µM | hit rate 0.91% among 650,000 | AlphaScreen MITF homodimerization, bead proximity signal | Microphthalmia-associated transcription factor (Homo sapiens), O75030 | AID 1259374, 2018; in the data active = inhibition above about 50%
FBW7 act – FBW7 E3 ligase activators, primary screen, biochemical, AlphaScreen, human. normalized activity (activation), % at 26.1 µM. hit rate 0.13% among 650,000. AlphaScreen FBW7–phospho-cyclin E peptide binding, activator screen. F-box/WD repeat-containing protein 7 (Homo sapiens), Q969H0. AID 1259310, 2017; in the data active = normalized activity above about 1.9%;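 note: purified mutant Fbw7 with reduced substrate affinity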
Target sequence (Q969H0 whole entry, looked up): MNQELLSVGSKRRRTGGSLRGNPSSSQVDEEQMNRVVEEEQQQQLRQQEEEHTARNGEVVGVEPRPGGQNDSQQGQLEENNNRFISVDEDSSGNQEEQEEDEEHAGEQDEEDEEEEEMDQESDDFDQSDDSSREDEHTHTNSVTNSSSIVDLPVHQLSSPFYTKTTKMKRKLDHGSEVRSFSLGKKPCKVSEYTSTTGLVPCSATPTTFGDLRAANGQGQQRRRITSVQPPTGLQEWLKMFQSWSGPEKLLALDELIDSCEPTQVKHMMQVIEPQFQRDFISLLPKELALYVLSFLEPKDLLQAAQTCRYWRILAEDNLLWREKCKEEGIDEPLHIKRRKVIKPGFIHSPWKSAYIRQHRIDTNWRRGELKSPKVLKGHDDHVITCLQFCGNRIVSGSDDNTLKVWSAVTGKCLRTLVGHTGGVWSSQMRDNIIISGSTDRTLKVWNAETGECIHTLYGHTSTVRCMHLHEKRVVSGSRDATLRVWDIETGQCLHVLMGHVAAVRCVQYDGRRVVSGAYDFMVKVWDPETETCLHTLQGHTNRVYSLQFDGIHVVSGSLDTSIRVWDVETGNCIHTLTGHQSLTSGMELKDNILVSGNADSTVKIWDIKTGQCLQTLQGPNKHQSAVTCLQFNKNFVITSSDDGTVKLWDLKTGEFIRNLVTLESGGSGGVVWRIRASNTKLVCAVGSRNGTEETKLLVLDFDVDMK
GPR151 confirm – GPR151 activators, triplicate retest, confirmation, cell-based, PathHunter beta-arrestin, luminescence; 6,700 tested, under 10 active; AID 1508609, 2020; shares compounds with GPR151 ag; GPR151 PathHunter beta-arrestin cells, 90 min; % of EA-reagent control over plate median; activation, % at 11.2 µM;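 active = mean percent activation across replicates above the confirmation screen cutoff of 4.91%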
GPR119 counter – GPR119 activators in beta-arrestin cells, counter-screen for GPR151 activator project, cell-based, PathHunter beta-arrestin, luminescence, triplicate | shares compounds with GPR151 ag | 90 min; 0 = compound-well median, 100 = enzyme-acceptor control | activation, % at 11.2 µM | hit rate 0.3% among 6,700 | AID 1508611, 2020;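 active = mean percent activation in the counterscreen above 29.09%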;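 note: counterscreen on off-target GPR119 to flag nonselective hits from the GPR151 activator screen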
A number is an active result; . = inactive; / = no result shown.

SMILES	TEAD-YAP block	GPR151 ag	MITF primary	FBW7 act	GPR151 confirm	GPR119 counter
C=CCNC(=O)C(C)N(c1ccccc1)S(C)(=O)=O (centres undefined)	.	8.2	.	.	.	.
CCCCCn1c(SCC(=O)OCC)nc2cc(C(=O)NC3CCCCC3)ccc2c1=O	.	5.4	.	.	.	.
Cc1nonc1N=NN(Cc1ccc([N+](=O)[O-])cc1)c1nonc1C	.	7.4	.	.	.	.
O=C1/C(=C/c2ccc3c(c2)OCO3)SC(=S)N1Cc1ccco1	.	.	.	.	/	/
COC(=O)C[n+]1csc2ccccc21	.	7.8	.	.	.	.
COc1ccccc1-c1csc(NC(=O)c2cc(-c3ccccc3)nc3ccccc23)n1	.	.	.	.	/	/
COc1ccc(COCC(O)CNCCOCCO)cc1OC (centres undefined)	.	.	.	.	/	/
O=C(Cc1cc(=O)[nH][nH]1)N/N=C/C=C/c1ccccc1	.	5.3	.	.	.	.
Cc1ccc(NC(=O)CSC2=NC(=O)C(Cc3ccccc3)C(=O)N2)cc1 (centres undefined)	.	11.2	.	.	.	.
COc1ccc(OC)c(S(=O)(=O)NCc2cccnc2)c1	.	.	.	.	/	/
CCOC(=O)N1CCN(C(=O)Cn2nnnc2CN2CCCCCC2)CC1	.	.	.	.	/	/
O=C(NCCN1CCOCC1)c1ccc2nc(N3CCN(Cc4ccc5c(c4)OCO5)CC3)sc2c1	.	6.8	.	.	.	.
CCCOC(=O)c1ccc(NC(=O)c2cc(-c3ccc(Br)cc3)nc3ccccc23)cc1	.	.	.	.	/	/
CN(Cc1ccccc1)c1ccnc2c(-c3ccc(O)cc3)cnn12	73	5.0	.	.	.	.
Nc1ccc(NS(=O)(=O)c2ccc3c(c2)OCCCO3)cc1	.	6.5	.	.	.	.
O=C(NCc1cccnc1)c1cccc(Nc2ccc3ncccc3c2)n1	.	5.3	.	.	.	.
Cc1cc2nc3c(=O)[nH]c(=O)[nH]c3nc2cc1N	.	.	.	.	/	/
Brc1c(OCc2nc(-c3cccnc3)no2)ccc2ccccc12	.	7.1	.	.	.	.
O=C(CN1C(=O)C2C3CCC(C3)C2C1=O)Nc1ccc(-n2cnnn2)cc1 (centres undefined)	.	5.1	.	.	.	.
CC(=O)OC[C@H]1O[C@H](C/C=N/O[C@@H](C)c2cn([C@H](CO)Cc3ccccc3)nn2)C=C[C@@H]1OC(C)=O	/	.	.	.	/	/
CN(C)c1ccc(C2CC(c3c(-c4ccccc4)c4cc(Cl)ccc4[nH]c3=O)=NN2C(=O)c2cccs2)cc1 (centres undefined)	.	.	.	.	/	/
CC(=O)c1cc(F)c(N2CCN(C(=O)c3cc(F)c(F)cc3[N+](=O)[O-])CC2)cc1C	.	5.3	.	.	.	.
COc1ccc2c(c1)[C@@H]1C=CC[C@@H]1[C@H](c1ccc(C(=O)O)cc1)N2	.	.	.	.	/	/
Cc1ccc(OCC(=O)N/N=C\c2cccn2C)c([N+](=O)[O-])c1	.	5.3	.	.	.	.
CCOC(=O)CSc1nc2c(sc(=S)n2Cc2ccccc2)c(=O)n1Cc1ccccc1	.	6.0	.	.	.	.
SMILES	TEAD-YAP block	GPR151 ag	MITF primary	FBW7 act	GPR151 confirm	GPR119 counter
COc1cccc(/C=N/N(CCC#N)C2=NS(=O)(=O)c3ccccc32)c1O	.	10	.	.	.	.
O=C(O)C1CCCCC1C(=O)Nc1nncs1 (centres undefined)	.	.	.	.	/	/
Cc1cc(=O)[nH]c(N/N=C/C=C2\N(C)c3ccccc3C2(C)C)n1	.	5.0	.	.	.	.
CC(=O)Cn1nc([N+](=O)[O-])n2ncnc12	.	.	.	.	/	/
COc1ccc(SCCC(=O)Nc2ccc(Br)cc2)cc1	.	5.2	.	.	.	.
CCc1ccc(NC(=O)CSc2nc3ccccc3c(=O)n2C2CCCCC2)cc1	.	.	.	.	/	/
CCCOc1ccc(Cl)cc1/C=C1\SC(NC(C)=O)=NC1=O	.	.	.	.	/	/
Cc1c(C)c2ccc(OC3CCCCC3=O)c(C)c2oc1=O (centres undefined)	.	.	.	.	/	/
CS(=O)(=O)N(CC(=O)N1CCCCCC1)c1ccc(Cl)cc1Cl	.	.	.	.	/	/
c1ccc2c(c1)OCC(c1nc3ncc(-c4ccncc4)cc3[nH]1)O2 (centres undefined)	.	.	.	.	/	/
CCCCNC(=O)CCn1nc(-c2ccccc2)c2ccccc2c1=O	.	.	.	.	/	/
O=C(Cn1c(-c2cccnc2)nc2ccccc21)NCc1ccccc1Cl	.	5.6	.	.	.	.
CCN1CCCC1CNC(=O)c1cccc(OC2CCN(CC(C)(C)C)CC2)c1 (centres undefined)	.	.	.	.	/	/
O=C1NC(=S)N/C1=C/c1ccc(-c2cccc(Cl)c2)o1	.	.	.	.	/	/
NCC(=O)NCC(=O)OCc1ccccc1	.	7.5	.	.	.	.
c1ccc(N2CCCCC2)c(Nc2nc3ccccc3n3nnnc23)c1	.	6.0	.	.	.	.
C=CCn1c(SCC(=O)Nc2cccc(SC)c2)nnc1-c1ccccc1O	.	5.7	.	.	.	.
Cc1sc(N=C(N)N)nc1-c1ccc2c(c1)CCN2C(=O)C1CCCCC1	.	5.1	.	.	.	.
CCOC(=O)CNC(=O)N(Cc1ccccc1)Cc1ccccc1	.	5.3	.	.	.	.
C=CCc1ccccc1OCCOc1ccc([N+](=O)[O-])cc1/C=N/NC(N)=O	.	6.2	.	.	.	.
COc1cc(CN2CCC(c3nc(-c4ccccc4)no3)CC2)cc(OC)c1	.	.	.	.	/	/
COc1ccc(N=CC2=C(O)c3ccccc3C2=O)cc1OC	.	.	.	.	/	/
CC(N/C=C/C(=O)C(F)(F)F)C12CC3CC(CC(C3)C1)C2 (centres undefined)	.	.	.	.	/	/
CCCCOc1ccc(OCC(=O)N/N=C/c2cccc(OC)c2)cc1	.	5.7	.	.	.	.

Source: PubChem
